# Test results from PubChem BioAssay (NCATS).
# Inconclusive results are not listed. A call without a number means that no potency is given here. Activity calls are given as the source filed them. Calls follow the shape of the dose curve; as a rule, active = well fitted inhibition curve with a large enough effect; inconclusive = small, poorly fitted or top-dose-only effect; inactive = flat fitted curve, though single readings scatter. Bridge positions count the residues as written; N and C are the ends. Square brackets hold non-standard residues; d marks the D form. Peptide text beside a SMILES is read from it. * marks the point of attachment. Ileψ(thiazoline)Cys = CC[C@H](C)[C@H](N)C1=N[C@H](C(=O)*)CS1; d(aIle) = CC[C@H](C)[C@@H](N)C(=O)O; dOrn = NCCC[C@@H](N)C(=O)O
# Tested on: FAB9
# Assay: qHTS profiling for inhibitors of Plasmodium falciparum proliferation (AID 504749); also: nearly all actives have a fitted effect of over 60% in size
# Conditions: P. falciparum in erythrocytes, SYBR Green DNA, 72 h; series mostly up to 12.8 µM
# How it was run: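 Quantitative HTS: compounds pinned into medium, infected erythrocytes added (0.3% parasitemia, 2.5% hematocrit), 72 h culture at 37 C under 5% CO2. Saponin/Triton lysis with SYBR Green I, overnight RT, then fluorescence read.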
# Potency is read from the fitted curve at half-maximal effect.
row,Compound,Potency
1,C[C@@H]1C[C@H]2[C@@H]3C[C@H](F)C4=CC(=O)C=C[C@@]4(C)[C@]3(F)[C@H](O)C[C@]2(C)[C@@]1(O)C(=O)CO,inactive
2,C[C@H](O)Cn1cnc2c1c(=O)n(C)c(=O)n2C,inactive
3,CCCCC[C@H](O)/C=C\[C@@H]1[C@H](O)CC(=O)[C@@H]1CCCCCCC(=O)O,inactive
4,CC(=C(CCOP(=O)(O)O)SC(=O)c1ccccc1)N(C=O)Cc1cnc(C)nc1N,inactive
5,NC[C@@H]1O[C@@H](O[C@H]2[C@H](O)[C@H](O[C@@H]3O[C@H](CO)[C@@H](O)[C@H](N)[C@@H]3O)[C@@H](N)C[C@H]2N)[C@H](N)C[C@@H]1O,inactive
6,CCc1c(C)[nH]c2c1C(=O)[C@H](CN1CCOCC1)CC2,inactive
7,C=C1c2c(Cl)ccc(O)c2C(O)=C2C(=O)[C@@]3(O)C(O)=C(C(N)=O)C(=O)[C@@H](N(C)C)[C@@H]3[C@@H](O)[C@H]12,inactive
8,CC[C@H](C)[C@H](N)C1=N[C@H](C(=O)N[C@@H](CC(C)C)C(=O)N[C@@H](CCC(=O)O)C(=O)N[C@@H](C(=O)N[C@H]2CCCCNC(=O)[C@@H](CC(N)=O)NC(=O)[C@@H](CC(=O)O)NC(=O)[C@@H](Cc3cnc[nH]3)NC(=O)[C@@H](Cc3ccccc3)NC(=O)[C@@H]([C@@H](C)CC)NC(=O)[C@@H](CCCN)NC2=O)[C@@H](C)CC)CS1 ({Ileψ(thiazoline)Cys}-LE[d(aIle)]K[dOrn][d(aIle)][dF][dH][dD][dN]; lactam 4-C),inactive
9,O=C(N/N=C\c1ccc([N+](=O)[O-])o1)c1ccc(O)cc1,3.16 µM (active)
10,CCOC(=O)O[C@@H](C)OC(=O)[C@@H]1N2C(=O)[C@@H](NC(=O)[C@@H](N)c3ccccc3)[C@H]2SC1(C)C,inactive
11,Cc1cccc(CN2CCN([C@@H](c3ccccc3)c3ccc(Cl)cc3)CC2)c1,inactive
12,Cc1ccsc1/C=C\C1=NCCCN1C,inactive
13,O=C(O)COCCN1CCN([C@@H](c2ccccc2)c2ccc(Cl)cc2)CC1,inactive
14,C#C[C@]1(O)CC[C@@H]2[C@H]3CCC4=CCCC[C@@H]4[C@@H]3CC[C@@]21C,inactive
15,CC1(C)[C@@H](OC(=O)CCC(=O)O)CC[C@@]2(C)[C@H]1CC[C@@]1(C)[C@H]2C(=O)C=C2[C@H]3C[C@](C)(C(=O)O)CC[C@]3(C)CC[C@@]21C,inactive
16,C[C@H](CCC(=O)O)[C@H]1CC[C@@H]2[C@@H]3[C@@H](O)C[C@H]4C[C@@H](O)CC[C@@]4(C)[C@H]3CC[C@@]21C,inactive
17,CN1CCO[C@H](c2ccccc2)c2ccccc2C1,inactive
